An excerpt weighted towards active compounds, which were near 11% of everything screened.
VDR inh – inhibitors of human vitamin D receptor. VDR-SRC2-3 peptide fluorescence polarization, 2 h. AID 504847. P11473. 400,000 tested, 0.93% active. Potency, µM, hits mostly inhibitors
Target sequence (P11473 whole entry, looked up): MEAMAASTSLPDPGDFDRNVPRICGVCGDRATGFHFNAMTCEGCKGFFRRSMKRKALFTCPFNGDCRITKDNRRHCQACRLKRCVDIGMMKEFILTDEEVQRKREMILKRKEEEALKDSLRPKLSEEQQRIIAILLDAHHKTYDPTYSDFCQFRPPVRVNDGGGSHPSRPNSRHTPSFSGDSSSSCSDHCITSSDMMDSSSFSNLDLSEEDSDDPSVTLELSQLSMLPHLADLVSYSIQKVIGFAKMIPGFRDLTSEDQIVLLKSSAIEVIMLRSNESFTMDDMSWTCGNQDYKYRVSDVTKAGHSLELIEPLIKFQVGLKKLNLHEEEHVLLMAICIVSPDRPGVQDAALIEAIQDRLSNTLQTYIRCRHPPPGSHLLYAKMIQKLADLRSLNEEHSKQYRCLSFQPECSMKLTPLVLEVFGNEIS
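Measured by FP: displacement of SRC2-3 coactivator peptide from VDR by library compounds, following a two-hour ambient incubation.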
PLK1 PBD inh – inhibitors of human PLK1 polo-box domain binding; P53350; Plk1 PBD binding of FITC phosphopeptide, fluorescence polarization; Potency, µM, hits mostly inhibitors; 360,000 tested, 2.8% active; AID 720504; further: series mostly up to about 57 µM; nearly all actives have a fitted effect of over 65% in size
G9a block – blocks human histone lysine methyltransferase G9a; 350,000 tested, 8.8% active; Potency, µM (doses to about 102 µM), usual class: inhibitors; G9a H3K9 monomethylation, AlphaScreen, 2 h; Q96KQ7; further: nearly all actives have a fitted effect of over 75% in size
Target sequence (Q96KQ7 913-1193 limits assumed): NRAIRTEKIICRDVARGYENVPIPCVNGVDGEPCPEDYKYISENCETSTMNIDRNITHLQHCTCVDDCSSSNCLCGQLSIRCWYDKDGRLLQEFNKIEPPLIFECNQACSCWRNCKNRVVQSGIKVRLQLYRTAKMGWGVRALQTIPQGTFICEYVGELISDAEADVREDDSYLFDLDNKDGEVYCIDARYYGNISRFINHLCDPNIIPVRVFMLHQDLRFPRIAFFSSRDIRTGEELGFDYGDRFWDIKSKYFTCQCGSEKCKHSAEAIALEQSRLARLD
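Methyltransferase reactions run at room temperature for 2 h (20 nM enzyme, 500 nM biotin-H3K9 peptide, 20 uM SAM) after a 15 min compound preincubation; product detected by AlphaScreen beads and anti-H3K9me1 antibody.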
HP1b chromo inh – inhibitors of HP1-beta chromodomain binding to methylated histone tails; 390,000 tested, 0.56% active; AlphaScreen HP1-beta / biotin-H3K9me3 peptide binding; Potency, µM (highest dose often 114 µM), actives largely listed as inhibitors; further: nearly all actives have a fitted effect of over 70% in size
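Compound inhibition of the preformed complex between 50 nM HP1-beta and 50 nM biotinylated H3K9me3 peptide was read by AlphaScreen. Buffer was PBS pH 7.4 with 0.01% Tween-20. Incubations ran 30 min at room temperature, with 10 ug/mL donor/acceptor beads.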
JMJD2A Tudor – JMJD2A Tudor domain (human) inhibition | O75164 | AlphaScreen JMJD2A-Tudor / H3K4me3 peptide binding | Potency, µM (titrated, usually from 114 µM), usual class: inhibitors | 390,000 tested, 4.4% active | AID 504339; further: nearly all actives have a fitted effect of over 50% in size
BAZ2B inh – BAZ2B (human) inhibition; AlphaScreen BAZ2B-H3K14Ac peptide displacement; 360,000 tested, 4.4% active; Potency, µM (titrated, usually from 114 µM), most hits filed as inhibitors; further: nearly all actives have a fitted effect of over 60% in size
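Multi-concentration screen (max 110 uM) measuring displacement of acetylated histone H3 peptide from BAZ2B by AlphaScreen, using 50 nM protein, 50 nM peptide and 10 ug/mL streptavidin donor plus Ni-chelate acceptor beads.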
Of the large screens only hits and unclear results are named; the others gave an inactive call. The call rests on the fitted dose curve; in most records, active means well fitted curve in the direction sought with a large enough effect; inconclusive means small, poorly fitted or top-dose-only effect, or another doubt; inactive means no such curve, though single readings can be large; an effect the other way counts as inactive or inconclusive.

COc1ccc(CN2CCC(=O)N(CCO)CC2)cc1OC	none (no result: G9a block)
CCCCCC(=O)Nc1cc(S(=O)(=O)O)cc2cc(S(=O)(=O)O)cc(O)c12	VDR inh inconclusive, PLK1 PBD inh 6µM, HP1b chromo inh 1.4µM, JMJD2A Tudor 1.1µM (no result: G9a block, BAZ2B inh)
O=S(=O)(c1ccc(F)cc1)c1nc(-c2ccc(F)cc2)oc1NCCN1CCOCC1	G9a block 50.1µM
COC(=O)/C(=C/Nc1ccc(O)cc1)[N+](=O)[O-]	G9a block 2µM, JMJD2A Tudor inconclusive
COC(=O)COc1ccc(NS(=O)(=O)c2cccc([N+](=O)[O-])c2)cc1	PLK1 PBD inh 24µM, JMJD2A Tudor inconclusive (no result: G9a block)
C/C=C/C(=O)OCC(=O)Nc1ccc(OC)c(OC)c1	BAZ2B inh 50µM
C[C@H](O)CNC(=O)c1[nH]cnc1C(=O)Nc1ccc(CNC(=O)OC(C)(C)C)cc1	none (no result: VDR inh, G9a block, HP1b chromo inh, JMJD2A Tudor, BAZ2B inh)
CCN(C(=O)c1cc2c(=O)n3cccc(C)c3nc2s1)c1ccc(C)c(C)c1	none (no result: PLK1 PBD inh)
Cc1cccc(C)c1NC(=O)C1(C)CSCC(=O)N1CCC(C)C (stereo not drawn)	none (no result: VDR inh, G9a block, HP1b chromo inh, JMJD2A Tudor, BAZ2B inh)
COc1ccc(NC(=O)N2CCCc3ccccc32)cc1	G9a block inconclusive
CC1=NNC(=O)c2ccccc2O1	JMJD2A Tudor 5µM, BAZ2B inh 50µM
O=C(Nc1cccnc1)C1(c2ccc(Cl)cc2)CCCC1	BAZ2B inh inconclusive
COCCCn1cn[nH]c1=S	VDR inh inconclusive, G9a block inconclusive, JMJD2A Tudor inconclusive
CCc1c(C)sc(NC(=O)c2cc(CC(C)C)on2)c1C#N	PLK1 PBD inh 15µM, G9a block inconclusive
COc1ccccc1-c1nnc(C2CCN(S(=O)(=O)c3ccc(F)c(C)c3)CC2)o1	G9a block inconclusive (no result: PLK1 PBD inh)
CCC1CN(C(=O)N2CCC(C(=O)N(C)Cc3ccccc3)CC2)c2ccccc2O1 (stereo not drawn)	none (no result: PLK1 PBD inh)
N#Cc1c(NC(=O)CSc2nc(-c3ccccc3)cc(C(F)(F)F)n2)sc2c1CCC2	PLK1 PBD inh inconclusive
Cc1ccc(Nc2c([N+](=O)[O-])ccc3c2=NC2(CCCCC2)N=3)cc1	G9a block 4.5µM, HP1b chromo inh inconclusive, JMJD2A Tudor inconclusive, BAZ2B inh 3.5µM
Cc1ccc(Nc2ccc(S(=O)(=O)N3CCOCC3)cc2[N+](=O)[O-])c(C)c1	G9a block 35µM, HP1b chromo inh inconclusive, JMJD2A Tudor inconclusive, BAZ2B inh 10µM
CCOc1ccc(CN2CCc3nc(Nc4ccc(OC)cc4OC)ncc3C2)cc1	G9a block inconclusive, JMJD2A Tudor 50µM (no result: PLK1 PBD inh)
O=C(Nc1ccc(Br)cc1)c1cccc(S(=O)(=O)Nc2ccc(Br)cc2)c1	none (no result: PLK1 PBD inh, G9a block, HP1b chromo inh, JMJD2A Tudor, BAZ2B inh)
O=C(N/N=C/c1ccc(O)cc1O)c1ccncc1	JMJD2A Tudor 56.2µM, BAZ2B inh 31.6µM
COc1ccc(N2CCN(C(=O)c3ccc(Cl)c(S(=O)(=O)N4CCCC4)c3)CC2)cc1	G9a block 40µM, JMJD2A Tudor inconclusive, BAZ2B inh 71µM
O=C(CN(C(=O)c1csnn1)c1ccc2c(c1)OCCO2)NCc1ccc(F)cc1	none
N#CCNC1CC(=O)N(c2ccc(F)cc2)C1=O (stereo not drawn)	G9a block 7.9µM
COc1ccc(NC(=S)NC(NC(=O)c2cccc3ccccc23)C(Cl)(Cl)Cl)c([N+](=O)[O-])c1 (stereo not drawn)	G9a block 45µM, JMJD2A Tudor inconclusive, BAZ2B inh inconclusive
CCOc1ccc(C(=O)COC(=O)Cn2[nH]c(=O)c3ccccc3c2=O)cc1	none (no result: VDR inh, G9a block, HP1b chromo inh, JMJD2A Tudor, BAZ2B inh)
O=C(Cn1cc(COc2ccccc2[N+](=O)[O-])nn1)c1ccc(O)cc1	VDR inh inconclusive, PLK1 PBD inh inconclusive, JMJD2A Tudor inconclusive (no result: G9a block, BAZ2B inh)
Cc1ccc(OCC(=O)N2CCc3ccccc3C2)c([N+](=O)[O-])n1	none (no result: BAZ2B inh)
CCOC(=O)Oc1ccc2c(c1)C(C)=CC(C)(C)N2C(=O)OCC	none
Cc1nc2nc(C)c(CCC(=O)NCc3ccccc3)c(C)n2n1	none (no result: PLK1 PBD inh)
CN(C)c1ccc(NC(=O)c2cnsn2)cc1	G9a block 50µM, JMJD2A Tudor inconclusive
Cc1cn([C@H]2C[C@H](O)[C@@H](CNCc3ccccc3)O2)c(=O)[nH]c1=O	none (no result: VDR inh, G9a block, HP1b chromo inh, JMJD2A Tudor, BAZ2B inh)
COc1cc(C(=S)N2CCN(C(c3ccccc3)c3ccccc3)CC2)cc(OC)c1O	VDR inh inconclusive, PLK1 PBD inh 13.4µM, G9a block 7.94µM, HP1b chromo inh inconclusive, JMJD2A Tudor 56.2µM, BAZ2B inh 39.8µM
Brc1ccc(CSc2nccn2-c2ccccc2)cc1	G9a block 45µM, HP1b chromo inh inconclusive, JMJD2A Tudor 56µM, BAZ2B inh 40µM
N#CCOc1ccccc1CNC[C@H]1O[C@@H](n2cnc3c(=O)[nH]c(N)nc32)[C@H](O)[C@@H]1O	none (no result: VDR inh, G9a block, HP1b chromo inh, JMJD2A Tudor, BAZ2B inh)
COc1cc(NS(=O)(=O)c2cccc([N+](=O)[O-])c2)c2ncccc2c1	JMJD2A Tudor 56µM (no result: VDR inh, PLK1 PBD inh, G9a block, HP1b chromo inh, BAZ2B inh)
Cc1ccc(NC(=O)CSc2nnc(N)s2)cc1S(=O)(=O)N1CCOCC1	G9a block 50.1µM
C(=N\N1CCN(C2c3ccccc3-c3ccccc32)CC1)/c1ccncc1	G9a block inconclusive, HP1b chromo inh inconclusive, JMJD2A Tudor 45µM, BAZ2B inh 35µM
CCC(C)(C)NC(=O)C(c1ccccc1Cl)N(C(=O)CCC(=O)Nc1cc(C)on1)C1CC1 (stereo not drawn)	none
O=C(Nc1ccc(Cl)cc1)c1cnn2c1NC(c1ccccc1)=CC2c1ccccc1 (stereo not drawn)	G9a block 10µM, JMJD2A Tudor inconclusive (no result: PLK1 PBD inh)
CCc1nn(CC(=O)NCCCN2CCN(C)CC2)c(=O)c2cc3sc(C)cc3n12	none (no result: G9a block)
CCc1ccc2occ(CC(=O)Nc3sc4c(c3C(=O)OC)CCC4)c2c1	G9a block inconclusive, BAZ2B inh inconclusive (no result: PLK1 PBD inh)
Cn1c(Cn2nnc3ccccc32)nnc1SCC(=O)Nc1nccs1	none
COC(=O)C(=C/C=C/c1ccco1)C(=O)OC	G9a block 45µM
O=C(CN1CCN(c2ccc(O)cc2)CC1)Nc1cc([N+](=O)[O-])ccc1Cl	G9a block 5.6µM, JMJD2A Tudor inconclusive, BAZ2B inh inconclusive
COc1ccc(/C=C/C2=CC(C)(C)NC(=S)N2)cc1OC	G9a block 44.7µM (no result: BAZ2B inh)
O=[N+]([O-])c1cccc(-c2nc(-c3ccncc3)no2)c1	none
COc1cc(OC)cc(C(=O)Nc2ccc(NC(=O)c3ccco3)c(C)c2)c1	G9a block 50.1µM
CCC(C)(C)n1nnnc1C(c1cc2ccc(OC)cc2[nH]c1=O)N1CCN(C2CCCCC2)CC1 (stereo not drawn)	none
COc1cc(/C=N/N2C(C)CCCC2C)cc(Br)c1O (stereo not drawn)	G9a block inconclusive (no result: BAZ2B inh)
CCS(=O)(=O)n1nc(-c2ccccc2)nc1NCc1ccco1	G9a block 25µM
